Bioassay records as filed in PubChem BioAssay.
KB-V1 cytotox: qHTS assay for MDR1-selective chemotherapeutics: Primary screen using the drug-selected MDR subline cells KB-V1. KB-V1 MDR cells viability, CellTiter-Glo, 72 h. Potency, µM (highest dose often 46.1 µM), hits mostly cytotoxic. 3.4% of 400,000 active. AID 1347076, 2019; further: on the % scale 0 is the no-effect control and ±100 the full control effect; nearly all actives have a fitted effect of over 60% in size
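KB-V1 cells (P-gp-expressing MDR subline of KB-3-1) in phenol-red-free DMEM with 10% FBS were exposed to library compounds over a concentration series for 72 h at 37 degrees C. Viability read by CellTiter-Glo luminescence; concentration-effect curves fitted after normalization.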
PTAP TSG101 blk: qHTS Assay for Iinhibitors of HIV-1 Budding by Blocking the Interaction of PTAP/TSG101. Tumor susceptibility gene 101 protein (Homo sapiens), Q99816. Fluorescence polarization, FITC-PTAP peptide / Tsg101 binding. Potency, µM (series often up to 115 µM), inactives show at the top dose activity change, negative = inhibition, hits mostly inhibitors. 340,000 tested, under 10 active. AID 493005, 2010; active means well fitted inhibition curve with a large enough effect in the main read-out, with a control signal flat, not every such curve was filed as active; inconclusive means small, poorly fitted or top-dose-only effect, or effect the other way, or a change in a side signal; inactive means no such curve, though single readings can be large or run the other way; further: % of control where 0% means no effect
Target sequence (Q99816 whole entry, looked up): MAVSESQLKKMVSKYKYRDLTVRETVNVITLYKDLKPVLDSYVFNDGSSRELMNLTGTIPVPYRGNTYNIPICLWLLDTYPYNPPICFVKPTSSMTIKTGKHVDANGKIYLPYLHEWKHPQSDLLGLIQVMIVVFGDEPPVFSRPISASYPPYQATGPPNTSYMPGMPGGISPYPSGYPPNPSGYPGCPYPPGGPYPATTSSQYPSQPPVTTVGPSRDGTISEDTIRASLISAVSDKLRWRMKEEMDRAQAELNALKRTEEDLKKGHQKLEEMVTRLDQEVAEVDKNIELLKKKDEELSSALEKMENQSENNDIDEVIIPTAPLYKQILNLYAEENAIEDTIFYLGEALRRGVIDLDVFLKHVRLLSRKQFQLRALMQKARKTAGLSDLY
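Steps: Tsg101 binding domain dispensed (10 uM final), compounds pinned in DMSO, FITC-labeled PTAP-motif peptide added (50 nM final); after 20 min binding at room temperature, polarization measured.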
SW480 rereplic: A quantitative high throughput screen for small molecules that induce DNA re-replication in SW480 colon adenocarcinoma cells; SW480 DNA re-replication, Hoechst DNA content imaging, 48 h; Potency, µM (doses to about 46.1 µM), for the others: at the highest dose re-replication activation, actives largely listed as activators; 1.8% of 340,000 active; AID 624297, 2012; further: % of control where 0% means no effect; nearly all actives have a fitted effect of over 55% in size
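First, 250 cells per well were seeded. Next, compound or vehicle (23 nL) was pinned in, plates sat 48 hr at 37 C. Finally Hoechst was added for 40 min before fluorescence scanning.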
RGS4 inh: Inhibitors of Regulator of G Protein Signaling (RGS) 4: qHTS. 0.039% of 390,000 active. AID 504845, 2011. Regulator of G-protein signaling 4 (Homo sapiens), P49798. Transcreener GDP fluorescence polarization, RGS4-accelerated GTP hydrolysis. Potency, µM (top dose mostly 114 µM), for inactives: at the top dose activity change, negative = inhibition, hits mostly inhibitors; further: on the % scale 0 is the no-effect control and ±100 the full control effect; nearly all actives have a fitted effect of over 75% in size
Target sequence (P49798 whole entry, looked up): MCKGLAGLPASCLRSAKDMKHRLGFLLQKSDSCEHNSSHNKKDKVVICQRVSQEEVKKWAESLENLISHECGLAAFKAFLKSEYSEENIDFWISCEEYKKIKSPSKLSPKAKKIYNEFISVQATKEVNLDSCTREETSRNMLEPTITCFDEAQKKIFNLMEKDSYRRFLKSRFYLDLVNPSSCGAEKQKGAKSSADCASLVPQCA
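MLSMR compounds (23 nl, pin-transferred) preincubated 10 min at room temperature with a 500nM (2x) first reagent, then RGS4 at 900nM (2x) plus Transcreener GDP mix added; fluorescence polarization (620/688 nm) read before and after 90 min at 30 °C.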
KB-3-1 tox: qHTS assay for MDR1-selective chemotherapeutics: Primary screen using the parental adenocarcinoma cell KB-3-1 | KB-3-1 viability, CellTiter-Glo ATP luminescence, 72 h | Potency, µM (titrated, usually from 46.1 µM), hits mostly cytotoxic | 1.4% of 400,000 active | AID 1347075, 2019; further: on the % scale 0 is the no-effect control and ±100 the full control effect; nearly all actives have a fitted effect of over 60% in size
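Cells are dispensed, compounds pinned in, plates held at 37 °C for 72 h, then CellTiter-Glo is added and luminescence read after 10 minutes. Cell line: parental KB-3-1 in phenol-red-free DMEM, 10% FBS.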
MCF10A rereplic: A quantitative high throughput screen for small molecules that induce DNA re-replication in MCF 10a normal breast cells; MCF 10A DNA re-replication, Hoechst nuclear intensity, 48 h; Potency, µM (titrated, usually from 46.1 µM), for the others: at the top dose activity, positive = re-replication, actives largely listed as activators; 2.9% of 350,000 active; AID 624296, 2012; further: % of control where 0% means no effect; nearly all actives have a fitted effect of over 50% in size
Numbers without * were called inactive; i = inactive; ? = inconclusive; . = no result given; [ ] = dose if it differs, or a comment. Shown are actives, neighbours in structure and some others; about 6.6% of the full set was active somewhere. Unless noted, the call rests on the fitted dose curve; in most records, active means well fitted curve in the direction sought with a large enough effect; inconclusive means small, poorly fitted or top-dose-only effect, or another doubt; inactive means no such curve, though single readings can be large; an effect the other way counts as inactive or inconclusive. Potency means the concentration at half of the fitted maximal effect.

SMILES	KB-V1 cytotox	PTAP TSG101 blk	SW480 rereplic	RGS4 inh	KB-3-1 tox	MCF10A rereplic
C=CCOc1ccc(CN(C)C(=O)CNC(=O)c2ccc(-c3ccccc3)cc2)cc1	2.31µM*	1.1%	?	26.3%	4.61µM*	-0.6%
CCOC(=O)c1cc2c(=Cc3ccc(N(C)C)cc3)c3ccccc3n2[n+]1C	?	?	?	?	2.06µM*	25.0%
CN(C)CCCNc1oc(/C=C/c2ccccc2)nc1C#N	i	-1.2%	-13.3%	17.9%	i	-0.9%
COc1ccc(C2N=C(c3ccccc3)NC(c3ccccc3)=N2)cc1	?	-1.4%	?	0.0%	i	2.59µM*
COCc1cc(CN2CCCC2)c(O)c2ncccc12	?	-10.7%	-0.7%	7.9%	?	7.3%
CC1(C)C(=O)C=CC(=O)C(C)(C)C(=O)C=CC(=O)C(C)(C)C2=CC=C(O2)C(C)(C)C(=O)C=CC1=O	i	-1.9%	?	?	?	7.31µM*
Cc1ccc(S(=O)(=O)/N=C(\N)Nc2nc(C)c3ccc(C)cc3n2)cc1	i	-14.1%	9.6%	-17.8%	i	-4.7%
Nc1ccc(C(=O)OCC(=O)N2CCc3ccccc3C2)cc1[N+](=O)[O-]	i	-1.0%	?	11.9%	i	?
Cc1ccc2nc(NC(=O)CN(C)S(=O)(=O)c3ccc(Br)s3)sc2c1	?	-4.9%	?	14.3%	?	23.1µM*
Cc1cccc(N2CCN(C(=S)c3ccc(-c4ccccc4[N+](=O)[O-])o3)CC2)c1	?	-1.1%	?	-38.4%	16.4µM*	?
Fc1ccc(-[n+]2nc(Nc3ccccc3)sc2-c2c(Cl)cccc2Cl)cc1	i	-0.3%	-44.4%[9.22 µM]	-16.5%	?	?
COc1cc(N=C2C(=O)N3c4c(cccc42)C(C)=CC3(C)C)cc(OC)c1	?	-4.9%	20.6µM*	?	i	16.2%
CCC(Sc1nc2sc(C(=O)OC)c(C)c2c(=O)n1N)C(=O)N(CC)CC (configuration not stated)	3.66µM*	-1.9%	-7.1%	-0.8%	i	0.6%
COc1ccc(OC)c(NC(=O)Cc2coc3cc(C)cc(C)c23)c1	16.4µM*	-6.8%	2.4%	10.2%	i	12.7%
CCc1ccccc1NC(=O)CN1CCN(CC(=O)Nc2ccc3c(c2)OC2(CCCCC2)O3)CC1	i	-0.3%	8.2µM*	9.1%	?	6.51µM*
O=C(Nc1ncccc1O)c1ccc(NS(=O)(=O)c2ccc3[nH]c(=O)[nH]c3c2)cc1	i	-1.6%	16.4µM*	-54.9%	?	4.3%
CC(C)OCCCNC(=O)c1ccc2c(c1)NC(=O)c1ccccc1S2	?	-2.0%	?	-3.9%	i	17.4%
COc1ccc(N2C(=O)CSC23C(=O)N(CC(=O)NC2CCCCC2)c2ccccc23)cc1 (configuration not stated)	.	.	.	-24.7%	.	.
Cc1cc(C)cc(N(CCC(=O)O)S(=O)(=O)c2ccc3ccccc3c2)c1	i	-1.8%	?	-30.2%	i	8.2µM*
N#CC(C#N)=C1C=CC=CN1/C(=C\c1ccco1)C(=O)c1ccccc1	?	-1.6%	?	?	?	2.59µM*
CC(C)(C)C(=O)N1CCN(c2ccc(NC(=O)c3ccc([N+](=O)[O-])o3)cc2)CC1	?	-5.4%	1.84µM*	-4.1%	?	1.84µM*
Cc1csc(NCC(=O)c2c(C)[nH]c3ccccc23)n1	i	.	.	.	i	.
CCS(=O)(=O)N1Cc2ccccc2CC1C(=O)NCC12CC3CC(CC(C3)C1)C2 (configuration not stated)	23.1µM*	-3.8%	14.9%	-10.1%	i	4.7%
CCS(=O)(=O)N1CCC(c2nc(-c3ccc(C)cc3)no2)CC1	?	-6.8%	-9.1%	13.3%	?	13.7%
CC(=O)Oc1ccc2occ(-c3ccccc3)c2c1	i	-4.7%	5.2%	-1.7%	i	0.4%
SMILES	KB-V1 cytotox	PTAP TSG101 blk	SW480 rereplic	RGS4 inh	KB-3-1 tox	MCF10A rereplic
Cc1cc(/C=C2\SC(=S)N(C)C2=O)c(C)n1-c1ccccc1O	?	-2.1%	11.6µM*	9.5%	?	13µM*
CCOc1cc(C(=O)Nc2ccc3oc(-c4ccc(F)cc4Cl)nc3c2)cc(OCC)c1OCC	i	.	.	-19.1%	i	.
CCOc1ccc(/C=C/c2nc(C#N)c(Nc3ccc(OC)cc3)o2)cc1	.	.	.	3.7%	.	.
CCc1ccc(C2c3c(oc4ccc(F)cc4c3=O)C(=O)N2CCc2ccc(OC)cc2)cc1 (configuration not stated)	i	.	.	11.8%	i	.
CC1=NOC(=O)/C1=C\c1ccc(-c2cccc(Cl)c2)o1	?	-5.7%	?	?	i	16.4µM*
Cc1c(C(=O)OCC(C)C)[nH]c2c1C(=O)CC(c1ccco1)C2 (configuration not stated)	?	2.7%	0.517µM*	-41.0%	i	18.4µM*
CCOc1ccc2nc(NC(=O)c3ccoc3C)sc2c1	8.2µM*	-0.8%	-4.6%[9.22 µM]	-26.0%	10.3µM*	20.7%
O=C(CN1C(=O)C(c2ccc(F)cc2)=NC12CCCCCC2)Nc1ccccc1Cl	.	.	.	-4.9%	.	.
CC1(C)CC(N2CCCC2)=CC(=[N+]2CCCCC2)C1	i	-3.0%	3.0%	-6.4%[11.4 µM]	5.17µM*	?
COc1ccccc1NC(=O)Cc1csc(NC(=S)Nc2ccccc2)n1	9.2µM*	-4.8%	2.59µM*	-32.5%	?	?
Cc1cccc(C)c1NC(=O)c1oc2c(c1C)-c1nn(Cc3ccccc3)cc1CC2	.	.	.	25.4%	.	.
O=C(CN1C(=O)c2ccccc2C1=O)NCCc1c[nH]c2ccc(Cl)cc12	?	0.6%	-1.7%	-14.9%	i	-0.3%
CCc1cc(C(=O)NC2CCCN(Cc3ccccc3F)C2)n(C)n1 (configuration not stated)	?	-2.2%	2.06µM*	-4.6%	i	0.5%
Nc1c(C(O)(C(F)(F)F)C(F)(F)F)cc(C(O)(C(F)(F)F)C(F)(F)F)c2ccccc12	i	1.2%	28.1%	12.0%	i	17.8µM*
O=C(COc1ccc(C(=O)c2ccccc2)cc1)NC1CCCCC1	i	-0.8%	9.1%	7.7%	i	27.5%
CCNc1ccc(/C=C2\C=Cc3ccccc32)cc1	i	.	.	.	i	.
CC1(C(=O)Nc2ccc3c(c2)OCCO3)CCN1Cc1ccc2ccccc2c1 (configuration not stated)	20.6µM*	.	.	.	?	.
Cc1ccc2c(c1)C(=O)N1[C@H]3c4ccccc4OC[C@@H]3[C@H](c3ccccc3)[C@]1(C)C(=O)N2	?	-0.5%	?	-9.7%	i	?
